Reference: ChEMBL document CHEMBL3988442, “University of Dundee, Small-Polar-MMV Screening Library” (2021)
About 1,000 (1.4%) of roughly 69,000 compounds showed an effect of 50% or more. The entries come from a sample that favours strong results as a whole.

System: Leishmania donovani
Assay: Leishmania intramacrophage assay
Assay type: functional, organism-based
Set-up: scale not given: in the data most compounds retested in dose-response had high values

OC(COCc1ccccc1Cl)CN1CCC(c2ccn[nH]2)CC1 (stereo not given)
Percent Effect (30 µM): 17.67%

O=C(Cc1csc(-c2ccsc2)n1)N1CCN(c2cnccn2)CC1
Percent Effect (30 µM): 8.045%

Cc1cc(C(=O)N2CCn3cc(CN(C)C)nc3C2)no1
Percent Effect (30.3 µM, […]): 18.85%

CC(O)CN1CCN(C(=O)c2ccn(-c3ccc(F)cc3)n2)CC1 (stereo not given)
Percent Effect (30.3 µM, […]): -32.18%

Cn1ccc(C(=O)N2CCC(Cc3cnc4[nH]ccc4c3)CC2)n1
Percent Effect (30 µM, 30.03 µM): 27.84%

CO[C@@H]1CC[C@@H](N(C)C(=O)COc2ccc(F)cc2)[C@H]1O
Percent Effect (30 µM, 30.03 µM): -20.57%

CCc1nn(-c2cc(Oc3cc(C)ccc3C)nc(C)n2)c(N)c1C#N
Percent Effect (30.3 µM, […]): 18.36%

CCc1nn(-c2cc(Oc3cc(C)ccc3C)ncn2)c(N)c1C#N
Percent Effect (30.3 µM, […]): 55.59%

Cc1ccc(C)c(Oc2cc(-n3nc(C)c(C#N)c3N)nc(C)n2)c1
Percent Effect (30.3 µM, […]): 6.945%

NCC(=O)N1CCCC(O)(CN2CCN(c3ccccc3)CC2)CC1 (stereo not given)
Percent Effect (30.3 µM, […]): 24.84%

Cc1nc(CNC(=O)N2CCN(c3ccc(Cl)cn3)CC2)no1
Percent Effect (30.3 µM, […]): -6.718%

CS(=O)(=O)CCN1CCN(c2ccc(Cl)cn2)CC1
Percent Effect (30.3 µM, […]): 0.04205%

Cc1nc(CN2CCN(c3ccc(Cl)cn3)CC2)no1
Percent Effect (30.3 µM, […]): 51.54%

CSCCCN1CCN(c2ccc(Cl)cn2)CC1
Percent Effect (30.3 µM, […]): 30.03%

Clc1ccc(N2CCN(CCCN3CCCCC3)CC2)nc1
Percent Effect (30.3 µM, […]): 68.75%

Cc1nc(CN2CCN(Cc3nccn3C)CC2)no1
Percent Effect (30 µM, 30.03 µM): 11.72%

O=C(NCCNc1ccc(C(F)(F)F)cn1)c1ccc(Br)cc1F
Percent Effect (30 µM, 30.03 µM): -32.97%

CN(Cc1cn[nH]c1-c1ccc(F)cc1)C(=O)CCC1CC1
Percent Effect (30.3 µM, […]): -4.143%

CCn1cc(CN2CCC(C3CCN(C)CC3)CC2)cc1C#N
Percent Effect (30.3 µM, […]): 8.451%

COc1ccc(/C=C/CN2CCCC3(C2)CN(C)C(=O)O3)cc1 (stereo not given)
Percent Effect (30.3 µM, […]): 14.77%

COC[C@@]12CC[C@@H](N3CCOCC3)C[C@H]1CCN(c1cc(C)ccn1)C2
Percent Effect (30.3 µM, […]): 28.55%

CC(C)Cn1nc(-c2ccc(C(=O)O)cc2)cc1-c1ccc(F)cc1
Percent Effect (30.3 µM, […]): 41.19%

CCC(O)Cn1nc(-c2ccc(C(=O)O)cc2)cc1-c1ccc(F)cc1 (stereo not given)
Percent Effect (30.3 µM, […]): 61.24%

CCC(O)Cn1nc(-c2ccc(C(=O)O)cc2)cc1-c1cccc(F)c1 (stereo not given)
Percent Effect (30.3 µM, […]): 29.44%

Fc1cccc(N2CCc3ncnc(C4CC4)c3CC2)c1
Percent Effect (30.3 µM, […]): 15.99%

COCCCN1C(=O)CC[C@H]2CN(Cc3cc4ccccc4o3)CC[C@H]21
Percent Effect (30.3 µM, […]): 10.23%

CCN1CCC(NC(=O)NC2CCOc3ccc(Br)cc32)CC1 (stereo not given)
Percent Effect (30.3 µM, […]): 1.839%

c1ccc(C2CN(C3CC3)CC3(CCN(Cc4ncc[nH]4)CC3)C2)cc1 (stereo not given)
Percent Effect (30.3 µM, […]): 51.92%

CCN1CC(c2ccccc2)CC2(CCN(Cc3ncc[nH]3)CC2)C1 (stereo not given)
Percent Effect (30.3 µM, […]): 35.04%

CN1CC(c2ccccc2)CC2(CCN(Cc3ncc[nH]3)CC2)C1 (stereo not given)
Percent Effect (30.3 µM, […]): 16.63%
